From the OligoGym collection come the findings set out here.
Further: reference of the scale not given here.

The target in the first experiment is ESR2. Kind of experiment: pooled miR-30 sensor sort-seq; sequence = guide strand. The conditions noted are these: shRNA.
TTTTTATCGATTGTACACTGAT showed a sensor-assay potency score (higher = more potent) of -0.36. Sequence TTCCAAGTTAGTGACATTGCTG showed a sensor-assay potency score (higher = more potent) of -0.291. Still for that read-out and setting: with TAGCTGGACAAATATAATCATT the figure was -1.44. In turn, TTGTCGGCCAACTTGGTCAGGG showed a sensor-assay potency score (higher = more potent) of -0.443.

TTTTCTGCCCTCGCATGCCTGA returned a sensor-assay potency score (higher = more potent) of -0.946. TAATCGCTGCAGACAGCGCAGA registered a sensor-assay potency score (higher = more potent) of -1.17.

In turn, TACAGATGTGATAACTGGCGAT came in with a sensor-assay potency score (higher = more potent) of -0.498. Same read-out and setting: then TACCCACATCTCTCTCTCCGGG, with -0.444. TTACATCCTTCACACGACCAGA: the sensor-assay potency score (higher = more potent) was -0.608. The same measure, in the same setting: with TTGAGCGCCACATCAGCCCCAT the figure was -0.177; with TTATCGATTGTACACTGATTTG, -1.64; with TAAAAAAGGCCTTACATCCTTC, -0.442.

TATCGATTGTACACTGATTTGT returned a sensor-assay potency score (higher = more potent) of -0.431. Same read-out and setting: then TTATGTCCTTGAATGCTTCTTT, with 0.411; and TAATTCATCACAGCAGGGCTAT, with -0.611. In turn, TTCCTTTTCAGTGTCTCTCTGT had a sensor-assay potency score (higher = more potent) of 0.263.

The target of a further experiment is ETFA. The description is as above. The conditions noted are these: shRNA.
TAAATCTGCAACTATTCCATAA: the sensor-assay potency score (higher = more potent) is -0.957. Same read-out and setting: then TGTAATTGAACTGCTTCTGAGT, with -0.4; and TCTTGCTGTCTTTCATCCCAGC, with -0.987. For TTTACAGAGATCTTGTGCCACC, the sensor-assay potency score (higher = more potent) is -0.57. In the case of TGTGTAATTGAACTGCTTCTGA, the sensor-assay potency score (higher = more potent) was found to be 0.237. Same read-out and setting: with TTCTCATCACACTTCACTGTAC the figure was -0.442; with TTTCACTTTCTCATCACACTTC, 0.639. The same measure, in the same setting: then TATTCCATAATCTGCCACTTGG, with -0.476; and TTAGCTCTGGTCGATCACTTTT, with -1.24; and TCCAACTTGCATGTCATTGGGA, with -0.493. Still for that read-out and setting: then TAAATAGTTCTCACAAATGTGT, with -0.288; and TTGATGCCTTTTCTGAACTGGC, with -0.864. With TTTCTCATCACACTTCACTGTA, the sensor-assay potency score (higher = more potent) stood at 0.00115. Same read-out and setting: with TAGTTCTCACAAATGTGTCAGG the figure was -0.609; with TGAACTGCTTCTGAGTTGCCAA, -0.648; with TAGCTCTGGTCGATCACTTTTT, -1. On the same count and under the same terms, with TAATTGAACTGCTTCTGAGTTG the figure was -0.401.

As for TTTCTGAACTGGCACTACCGCC, the sensor-assay potency score (higher = more potent) is -0.966. On the same count and under the same terms, with TATAATACCCACAAATATCTGT the figure was 0.241; with TTGATTGCAATGATGTCAGAAA, -0.689. Still for that read-out and setting: then TTTCTGGTCAAGCCACTCTGAT, with -1.17. Same read-out and setting: then TTATGAAATGTAGCTCTCCATG, with -1.39.
